Inconclusive results are not listed. A call without a number means that no potency is given here. Calls of active or inactive are those of the source. Calls come from the whole dose curve; as a rule, active = well fitted inhibition curve with a large enough effect; inconclusive = small, poorly fitted or top-dose-only effect; inactive = flat fitted curve, though single readings scatter.
Legend:
[1] = qHTS profiling for inhibitors of Plasmodium falciparum proliferation (AID 504749); note: nearly all actives have a fitted effect of over 60% in size; settings: P. falciparum in erythrocytes, SYBR Green DNA, 72 h
Procedure, shortened: (§1)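 Each compound contacts P. falciparum-infected red blood cells for 72 h at 37 C; lysis buffer (Tris, EDTA, saponin, Triton X, SYBR Green I) is added and fluorescence measured next morning; values normalized to controls.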

[2] = test system: 3D7; test: as above; settings: P. falciparum in erythrocytes, SYBR Green DNA, 72 h; series mostly up to 28.7 µM
Procedure, shortened: as §1

[3] = test system: 7G8; test: as above; settings: P. falciparum in erythrocytes, SYBR Green DNA, 72 h; series mostly up to 28.7 µM
Procedure, shortened: as §1

[4] = test system: AA1029; test: as above; settings: P. falciparum in erythrocytes, SYBR Green DNA, 72 h; series mostly up to 28.7 µM
Procedure, shortened: as §1

[5] = test system: AS120; test: as above; settings: P. falciparum in erythrocytes, SYBR Green DNA, 72 h; series mostly up to 28.7 µM
Procedure, shortened: as §1

[6] = test system: ATS189; test: as above; settings: P. falciparum in erythrocytes, SYBR Green DNA, 72 h; series mostly up to 28.7 µM
Procedure, shortened: as §1

[7] = test system: ATS95; test: as above; settings: P. falciparum in erythrocytes, SYBR Green DNA, 72 h; series mostly up to 28.7 µM
Procedure, shortened: as §1

[8] = at 28.7 µM (top of the series), parasite line A
[9] = at 28.7 µM (top of the series), parasite line B
Potency is the fitted concentration of half-maximal effect.

Structure (SMILES)	Potency ([1]; parasite line A)	Potency ([1]; parasite line B)	Potency [2]	Potency [3]	Potency [4]	Potency [5]	Potency [6]	Potency [7]	activity, negative = inhibition [1, 8]	activity, negative = inhibition [1, 9]	activity, negative = inhibition ([1]; at 12.8 µM (top of the series), parasite line A)	activity, negative = inhibition ([1]; at 12.8 µM (top of the series), parasite line B)
CCNC(=O)[C@@H]1CCCN1C(=O)[C@H](CCCN=C(N)N)NC(=O)[C@H](CC(C)C)NC(=O)[C@@H](Cc1c[nH]c2ccccc12)NC(=O)[C@H](Cc1ccc(O)cc1)NC(=O)[C@H](CO)NC(=O)[C@H](Cc1c[nH]c2ccccc12)NC(=O)[C@H](Cc1cnc[nH]1)NC(=O)[C@@H]1CCC(=O)N1	4470 nM (active)	5620 nM (active)	7080 nM (active)	1120 nM (active)	3160 nM (active)	4470 nM (active)	8910 nM (active)	4470 nM (active)	–	–	–	–
O=C(O)CCC(=O)C(=O)O	–	–	inactive	inactive	inactive	inactive	inactive	inactive	2.78% (inactive)	9.14% (inactive)	–	–
C[C@]12O[C@H](C[C@]1(O)CO)n1c3ccccc3c3c4c(c5c6ccccc6n2c5c31)CNC4=O	398 nM (active)	447 nM (active)	224 nM (active)	100 nM (active)	316 nM (active)	251 nM (active)	316 nM (active)	355 nM (active)	–	–	–	–
CO[C@H]1C[C@@H]2CC[C@@H](C)[C@@](O)(O2)C(=O)C(=O)N2CCCC[C@H]2C(=O)O[C@H]([C@H](C)C[C@@H]2CC[C@@H](OCCO)[C@H](OC)C2)CC(=O)[C@H](C)/C=C(\C)[C@@H](O)[C@@H](OC)C(=O)[C@H](C)C[C@H](C)/C=C/C=C/C=C/1C	2240 nM (active)	1120 nM (active)	1780 nM (active)	1120 nM (active)	1410 nM (active)	1120 nM (active)	1260 nM (active)	2000 nM (active)	–	–	–	–
Cc1cn([C@H]2C[C@H](O)[C@@H](CO)O2)c(=O)[nH]c1=O	–	–	inactive	inactive	inactive	inactive	inactive	inactive	4.1% (inactive)	-3.41% (inactive)	–	–
COC(F)(F)C(Cl)Cl	–	–	inactive	inactive	inactive	inactive	inactive	inactive	16.9% (inactive)	-4.97% (inactive)	–	–
C[C@]12CCC(=O)C=C1CC[C@@H]1[C@@H]2[C@@H](O)C[C@@]2(C)[C@H]1CC[C@]2(O)C(=O)COP(=O)(O)O	–	–	inactive	inactive	inactive	inactive	inactive	inactive	1.99% (inactive)	-7.41% (inactive)	–	–
CCCC(=O)Nc1ncnc2c1ncn2C1OC2COP(=O)(O)OC2C1OC(=O)CCC (stereo not given)	–	–	inactive	inactive	inactive	inactive	inactive	inactive	6.84% (inactive)	-4.45% (inactive)	–	–
O=C(O)CN(CCN(CC(=O)O)CC(=O)O)CC(=O)O	–	–	inactive	inactive	inactive	inactive	inactive	inactive	-1.94% (inactive)	14.3% (inactive)	–	–
C#CCOc1ccc2c(C)cc(=O)oc2c1	–	–	inactive	inactive	inactive	inactive	inactive	inactive	3.33% (inactive)	5.62% (inactive)	–	–
CCCCCCCCCCCC[n+]1ccc2ccccc2c1	794 nM (active)	501 nM (active)	1120 nM (active)	316 nM (active)	1260 nM (active)	1410 nM (active)	1000 nM (active)	2000 nM (active)	–	–	–	–
CC(NNC(=O)c1ccccc1)c1ccccc1 (stereo not given)	–	–	inactive	inactive	inactive	inactive	inactive	inactive	2.16% (inactive)	14.7% (inactive)	–	–
Nc1c(N=Nc2ccc(-c3ccc(N=Nc4cc(S(=O)(=O)O)c5ccccc5c4N)cc3)cc2)cc(S(=O)(=O)O)c2ccccc12	–	–	inactive	inactive	inactive	inactive	inactive	inactive	6.43% (inactive)	-3.17% (inactive)	–	–
CC(C)(C)C(=O)OCOC(=O)[C@@H]1N2C(=O)[C@@H](N=CN3CCCCCC3)[C@H]2SC1(C)C	–	–	inactive	inactive	inactive	inactive	inactive	inactive	–	–	1.15% (inactive)	5.1% (inactive)
CC(O)CO (stereo not given)	–	–	inactive	inactive	inactive	inactive	inactive	inactive	8.15% (inactive)	7.84% (inactive)	–	–
